Reference: PubChem BioAssay

experiment: compound effects on lung adenocarcinoma cell viability – A549, calcein-AM fluorescence, 48 h, basal, profiling panel (AID 1162); details: higher = more signal
Note: test concentration not given here.

SMILES	z-score
CN(C)C(=O)[C@]1(Cc2ccccc2CN=[N+]=[N-])N=C(c2ccc(OCCCO)cc2)O[C@@H]1c1ccccc1CN=[N+]=[N-]	-0.999
COc1ccc([C@H]2OC[C@@H]3CC4(CC=CC4)C(=O)N32)cc1	0.262
CCCC[C@@H]1C[C@H]1[C@@H](NC(=O)c1ccco1)c1ccc(C(=O)OC)cc1	-1.06
O=C1C[C@]2(c3ccc([N+](=O)[O-])cc3)C(=O)N(CCN3CCOCC3)c3cc(CO)ccc3[C@H]2N1C1CCCCC1	0.648
O=C(O)[C@@]1(CCS(=O)(=O)c2ccccc2)COC(c2ccc(OCCCO)cc2)=N1	0.518
COc1ccc(C(O)C2C=CC3C(=O)N(c4ccccc4)C(=O)C3N2Nc2ccccc2F)cc1OCc1ccccc1 (stereo not drawn)	-0.0678
CC(=O)NCCCC[C@@H]1NC(=O)[C@@H]2C[C@H](C(=O)NCCCCN(C)C)[C@H](c3cccc(OCCO)c3)N2C1=O	0.0857
O=C1NC(=O)C2C1C=CC(C(O)C(c1ccccc1)c1ccccc1)N2Nc1ccc(Cl)cc1Cl (stereo not drawn)	-2.92
COC(=O)C(CC#Cc1ccc2c(c1)[C@]1(C(=O)N2)[C@H](c2ccc(O)cc2)N2[C@H](c3ccccc3)[C@H](c3ccccc3)OC(=O)[C@H]2[C@@H]1C(=O)Nc1nc2ccccc2s1)C(=O)OC	1.37
C=CCOC(=O)[C@H]1[C@@H]2C(=O)O[C@@H](c3ccccc3)[C@@H](c3ccccc3)N2[C@@H](c2ccc(OCCOC(=O)[C@@H]3C[C@@H]4C(=O)N5CCC[C@H]5C(=O)N4[C@@H]3c3cccc(OCCO)c3)cc2)[C@]12C(=O)Nc1ccccc12	-0.0865
COc1cc(CO)cc(I)c1O[C@H]1C=C(C(=O)NCCO)C[C@@H](N(CCN2CCOCC2)C(=O)C2CCOC2)[C@@H]1O (stereo partly drawn)	0.736
C=CCOC(=O)[C@@H]1[C@H]2C(=O)O[C@H](c3ccccc3)[C@H](c3ccccc3)N2[C@H](c2ccc(OCCOC(=O)[C@@H]3C[C@@H]4C(=O)N[C@@H](Cc5ccccc5)C(=O)N4[C@@H]3c3ccc(O)cc3)cc2)[C@@]12C(=O)Nc1ccc(I)cc12	-1.09
C=CCNC(=O)[C@H]1[C@@H]2C(=O)O[C@@H](c3ccccc3)[C@@H](c3ccccc3)N2[C@@H](c2ccccc2OCCO)[C@]12C(=O)Nc1ccc(C#CC3=CCCCC3)cc12	-1.64
Cc1ccc(S[C@]2(C(=O)NCCN3CCOCC3)CC(=O)N(Cc3ccccc3Cl)[C@@H]2c2ccc(CO)cc2)cc1	0.263
COC(=O)[C@@]1(Cc2ccc(OC)cc2)[C@H]2c3cc(C(=O)N4CCCC4)n(Cc4ccccc4)c3C[C@H]2CN1C(=O)c1ccccc1	-0.549
CC(C)C(=C=CC[C@@H](O)c1ccccc1OCCO)CCO	0.855
CC(C)c1ccc(NN2C(C(O)C(c3ccccc3)c3ccccc3)C=CC3C(=O)N(c4ccccc4)C(=O)C32)cc1 (stereo not drawn)	-0.447
CCN(CC)c1ccc(N2CC=CC34O[C@@H]5/C=C\CCCOC(=O)C5[C@H]3C(=O)N(CCO)[C@@H]4C2=O)cc1 (stereo partly drawn)	1.05
COCCCNC(=O)C1N=C(c2ccc(OCCCO)cc2)N(c2ccccc2)O1 (stereo not drawn)	-0.201
COc1ccc([Si](C)(C)[C@H]2[C@H](CCO)O[C@@]3(C(=O)N(C)c4c(Br)cc(C)cc43)[C@@H]2C)cc1	-4.21
COC(=O)[C@@]1(Cc2ccccc2)[C@H]2c3cc(C(=O)N4CCCC4)n(CC4CC4)c3C[C@H]2CN1C(=O)c1ccccc1	-1.46
O=C1O[C@H](c2ccccc2)[C@H](c2ccccc2)N2[C@H]1[C@@H](C(=O)Nc1nc3ccccc3s1)[C@]1(C(=O)Nc3ccc(C#CC4(O)CCCCCC4)cc31)[C@H]2c1ccc(OCCO)cc1	-0.128
COC(=O)[C@@]1(Cc2ccc(F)cc2)[C@H]2c3cc(C(=O)N4CCCC4)n(Cc4cc(C)n(C)n4)c3C[C@H]2CN1C(=O)c1ccccc1	-0.553
CC(C)(C)OC(=O)CC[C@@]12N=C(c3ccc(OCCCO)cc3)O[C@@H]1c1ccccc1N(CCS(=O)(=O)c1ccccc1)C2=O	2.14
CC(C)(C)OC(=O)CC[C@]1(C(=O)NCC(O)CO)COC(c2ccc(OCCCO)cc2)=N1 (stereo partly drawn)	0.208
C=CC[C@@]1(C(N)=O)N=C(c2ccc(OCCCO)cc2)O[C@@H]1c1ccccc1CN=[N+]=[N-]	0.0465

experiment: compound effects on differentiated 3T3-L1 adipocyte viability – cell-based, 3T3-L1 adipocytes, calcein-AM fluorescence, 48 h, basal, profiling panel (AID 1163); details: 3T3-L1 adipocytes viability, higher = more signal

SMILES	z-score
COCCOC(=O)N1C(=O)[C@@]2(c3cc(C#Cc4ccc(OC)cc4)ccc31)[C@H](C(N)=O)[C@H]1C(=O)O[C@H](c3ccccc3)[C@H](c3ccccc3)N1[C@@H]2c1ccccc1OCCO	1.18
C=CCN1C(=O)[C@@]2(O[C@@H](CCO)[C@H]([Si](C)(C)c3ccc(OC)cc3)[C@H]2C)c2cc(NC(=O)c3ccc(OC)cc3)ccc21	-0.196
COC(=O)[C@@]1(Cc2ccc(F)cc2)[C@@H]2[C@@H](CC(=O)[C@H]2CC(=O)C(=O)N(C)C)CN1C(=O)c1ccccc1	-1.19
O=C1C2C=CC(C(O)c3ccc(F)cc3)N(Nc3ccccc3F)C2C(=O)N1c1ccccc1 (stereo not drawn)	-1.1
C=CCN(Cc1ccccc1)C(=O)C(c1cccs1)N(CCOCCO)C(=O)/C=C\C(=O)O (stereo not drawn)	0.345
C=C(CCCC)/C(=C/C[C@@H](OC(C)=O)c1ccccc1OCCO)c1cnc2ccccc2c1	1.79
COc1cc2c(cc1OC)CN(C(=O)[C@@H]1[C@H]3C(=O)O[C@H](c4ccccc4)[C@H](c4ccccc4)N3[C@H](c3ccc(O)cc3)[C@@]13C(=O)Nc1ccc(C#CC4(O)CCCCCC4)cc13)CC2	0.284
COCCOC(=O)N1C(=O)[C@@]2(c3cc(C#Cc4ccc(OC)cc4)ccc31)[C@H](c1ccc(O)cc1)N1[C@H](c3ccccc3)[C@H](c3ccccc3)OC(=O)[C@H]1[C@@H]2C(=O)NC[C@H](O)c1ccccc1	1.44
COCCOC(=O)N1C(=O)[C@@]2(c3cc(C#CC4=CCCCC4)ccc31)[C@H](C(=O)Nc1nc3ccccc3s1)[C@H]1C(=O)O[C@H](c3ccccc3)[C@H](c3ccccc3)N1[C@@H]2c1ccccc1OCCO	2.14
CN(C)C(=O)[C@]1(Cc2ccccc2CN=[N+]=[N-])N=C(c2ccc(OCCCO)cc2)O[C@@H]1c1ccccc1CN=[N+]=[N-]	1.59
COc1ccc([C@H]2OC[C@@H]3CC4(CC=CC4)C(=O)N32)cc1	-0.238
CCCC[C@@H]1C[C@H]1[C@@H](NC(=O)c1ccco1)c1ccc(C(=O)OC)cc1	-1.16
O=C1C[C@]2(c3ccc([N+](=O)[O-])cc3)C(=O)N(CCN3CCOCC3)c3cc(CO)ccc3[C@H]2N1C1CCCCC1	0.239
O=C(O)[C@@]1(CCS(=O)(=O)c2ccccc2)COC(c2ccc(OCCCO)cc2)=N1	-0.664
COc1ccc(C(O)C2C=CC3C(=O)N(c4ccccc4)C(=O)C3N2Nc2ccccc2F)cc1OCc1ccccc1 (stereo not drawn)	-1.77
CC(=O)NCCCC[C@@H]1NC(=O)[C@@H]2C[C@H](C(=O)NCCCCN(C)C)[C@H](c3cccc(OCCO)c3)N2C1=O	-0.749

SMILES	z-score
O=C1NC(=O)C2C1C=CC(C(O)C(c1ccccc1)c1ccccc1)N2Nc1ccc(Cl)cc1Cl (stereo not drawn)	0.205
COC(=O)C(CC#Cc1ccc2c(c1)[C@]1(C(=O)N2)[C@H](c2ccc(O)cc2)N2[C@H](c3ccccc3)[C@H](c3ccccc3)OC(=O)[C@H]2[C@@H]1C(=O)Nc1nc2ccccc2s1)C(=O)OC	0.72
C=CCOC(=O)[C@H]1[C@@H]2C(=O)O[C@@H](c3ccccc3)[C@@H](c3ccccc3)N2[C@@H](c2ccc(OCCOC(=O)[C@@H]3C[C@@H]4C(=O)N5CCC[C@H]5C(=O)N4[C@@H]3c3cccc(OCCO)c3)cc2)[C@]12C(=O)Nc1ccccc12	1.05
COc1cc(CO)cc(I)c1O[C@H]1C=C(C(=O)NCCO)C[C@@H](N(CCN2CCOCC2)C(=O)C2CCOC2)[C@@H]1O (stereo partly drawn)	-0.917
C=CCOC(=O)[C@@H]1[C@H]2C(=O)O[C@H](c3ccccc3)[C@H](c3ccccc3)N2[C@H](c2ccc(OCCOC(=O)[C@@H]3C[C@@H]4C(=O)N[C@@H](Cc5ccccc5)C(=O)N4[C@@H]3c3ccc(O)cc3)cc2)[C@@]12C(=O)Nc1ccc(I)cc12	1.39
C=CCNC(=O)[C@H]1[C@@H]2C(=O)O[C@@H](c3ccccc3)[C@@H](c3ccccc3)N2[C@@H](c2ccccc2OCCO)[C@]12C(=O)Nc1ccc(C#CC3=CCCCC3)cc12	1.04
Cc1ccc(S[C@]2(C(=O)NCCN3CCOCC3)CC(=O)N(Cc3ccccc3Cl)[C@@H]2c2ccc(CO)cc2)cc1	1.03
COC(=O)[C@@]1(Cc2ccc(OC)cc2)[C@H]2c3cc(C(=O)N4CCCC4)n(Cc4ccccc4)c3C[C@H]2CN1C(=O)c1ccccc1	0.39
CC(C)C(=C=CC[C@@H](O)c1ccccc1OCCO)CCO	-1.23
CC(C)c1ccc(NN2C(C(O)C(c3ccccc3)c3ccccc3)C=CC3C(=O)N(c4ccccc4)C(=O)C32)cc1 (stereo not drawn)	-0.306
CCN(CC)c1ccc(N2CC=CC34O[C@@H]5/C=C\CCCOC(=O)C5[C@H]3C(=O)N(CCO)[C@@H]4C2=O)cc1 (stereo partly drawn)	0.327
COCCCNC(=O)C1N=C(c2ccc(OCCCO)cc2)N(c2ccccc2)O1 (stereo not drawn)	0.829
COc1ccc([Si](C)(C)[C@H]2[C@H](CCO)O[C@@]3(C(=O)N(C)c4c(Br)cc(C)cc43)[C@@H]2C)cc1	-1.8
COC(=O)[C@@]1(Cc2ccccc2)[C@H]2c3cc(C(=O)N4CCCC4)n(CC4CC4)c3C[C@H]2CN1C(=O)c1ccccc1	0.643
O=C1O[C@H](c2ccccc2)[C@H](c2ccccc2)N2[C@H]1[C@@H](C(=O)Nc1nc3ccccc3s1)[C@]1(C(=O)Nc3ccc(C#CC4(O)CCCCCC4)cc31)[C@H]2c1ccc(OCCO)cc1	1.45
COC(=O)[C@@]1(Cc2ccc(F)cc2)[C@H]2c3cc(C(=O)N4CCCC4)n(Cc4cc(C)n(C)n4)c3C[C@H]2CN1C(=O)c1ccccc1	-0.0099
